Assay results: PubChem BioAssay AID449762 (Southern Research Specialized Biocontainment Screening …, 2010)
The whole screen tested about 330,000 compounds, of which about 1,900 (0.58%) were called active. Not shown: some 4% with an inconclusive outcome. No stated cut-off is given here; in the data, inconclusive means inhibition above about 70% without an active follow-up result; inactive means below that. These entries were drawn from the full list. Potency and affinity values are given separately.

test: M. tuberculosis growth inhibition, HTS (AID 449762);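 further: bacterial growth assessed after seven days of incubation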; conditions: M. tuberculosis H37Rv growth inhibition, 7H9 media; at 25 µM; active compounds read high

Compound	inhibition
COCC1CCN(C(=O)c2cc(COc3ccccc3SC)on2)C1 (stereo not drawn)	-1.2% (inactive)
CSc1ccccc1OCc1cc(C(=O)N2CCSCC2)no1	4.18% (inactive)
CCOC(=O)[C@@]12C(=O)C(=O)N[C@]1(c1ccccc1)C1OCCCC12 (stereo partly drawn)	1.95% (inactive)
Cn1c2ccccc2c(=O)c2c(=O)n(Cc3ccco3)c(-c3ccc(F)cc3)nc21	0.8% (inactive)
COc1ccc(Cn2c(-c3ccc(C)cc3)nc3c(c(=O)c4ccccc4n3C)c2=O)cc1	-5.96% (inactive)
Cc1noc(C)c1CSCC(=O)Nc1cccc(C(F)(F)F)c1	-7.37% (inactive)
CCCCCCc1cc2cc(C(=O)NC)c(=N)oc2cc1O	2.6% (inactive)
CCCCCCc1cc2cc(C(=O)Nc3ccccc3)c(=O)oc2cc1O	-5.44% (inactive)
CCc1ccc(CNn2cnnc2SCC(=O)NC(C)(C)C)cc1	-7.47% (inactive)
CC1CN(CC(=O)Nc2ccc([N+](=O)[O-])cc2Br)CC(C)O1 (stereo not drawn)	0.73% (inactive)
NC(N)=NNC(=O)c1ccccc1Cl	-5.25% (inactive)
CCC/C(=N/NC(=O)c1ccccc1Cl)c1ccccc1	8.2% (inactive)
CN(Cc1ccccc1)CC(O)COc1ccc(CNCc2nccn2C)cc1 (stereo not drawn)	-8.78% (inactive)
NC(=O)CC(NC(=O)c1ccccc1)c1ccc(N2CCC(Cc3ccccc3)CC2)c([N+](=O)[O-])c1 (stereo not drawn)	5.54% (inactive)
CCCCCn1c(-c2ccco2)nc2nc3ccccc3nc21	16.5% (inactive)
CC(C)OCCCn1c(-c2ccco2)nc2nc3ccccc3nc21	0.09% (inactive)
C/C(=N\OCC(=O)Nc1ccccc1C(C)(C)C)c1ccc2c(c1)OCCO2	9.78% (inactive)
O=C(Cn1cnc2scc(-c3ccc(Br)cc3)c2c1=O)N1CCOCC1	2.04% (inactive)
Clc1ccc(CNC23CN4CN(CN(C4)C2)C3)c(Cl)c1	-14.8% (inactive)
O=C(Nc1ccncc1)c1cc(S(=O)(=O)N2CCCC2)ccc1Cl	5.2% (inactive)

Compound	inhibition
N#Cc1nc(-c2ccc(OCc3ccc(Cl)cc3)cc2)oc1NCCCn1ccnc1	0.8% (inactive)
N#Cc1nc(-c2ccc(OCc3ccccc3Cl)cc2)oc1NCCCn1ccnc1	0.78% (inactive)
COc1ccc(C2C(C(C)=O)=C(O)C(=O)N2c2cccnc2)c(OC)c1 (stereo not drawn)	-10.5% (inactive)
Cc1cccc(N2C(=O)C(Cl)=C(N3CCOCC3)C2=O)c1	-0.44% (inactive)
O=C1C(Cl)=C(N2CCOCC2)C(=O)N1c1cccc(C(F)(F)F)c1	8.59% (inactive)
CCOCC(=O)N1CCC(Cc2ccccc2)CC1	12.3% (inactive)
CCOC(=O)C(=O)N1CCC(Cc2ccccc2)CC1	1.59% (inactive)
Cc1oc(-c2ccccc2F)nc1CSCC(=O)NC1CCCC1	-11.2% (inactive)
CC(C)(Oc1ccc(F)cc1)C(=O)OCC(=O)c1ccc(S(C)(=O)=O)cc1	3.45% (inactive)
CCOC(=O)c1nn(-c2ccc(F)cc2)c2nc(Nc3ccccc3)cc(=O)n12	38.7% (inactive)
CCOC(=O)c1nn(-c2cccc(Cl)c2)c2nc(Nc3ccccc3)cc(=O)n12	-3.5% (inactive)
O=C(Nc1ccccc1)C1CC(=O)n2ncnc2N1 (stereo not drawn)	-4.59% (inactive)
Cc1ccc(S(=O)(=O)N2[C@@H](c3ccc(Br)cc3)C(C(=O)O)=CC[C@H]2c2ccc(Cl)cc2)cc1	9.55% (inactive)
CCN(CC)C(=O)c1ccc(C(=O)c2c(C)cc(C)cc2C)cc1	-0.54% (inactive)
COc1ccc2c(Cl)c(-c3nnc(SCC(N)=O)n3C)sc2c1	-4.23% (inactive)
COc1ccc2c(Cl)c(-c3nnc(SCC(=O)c4ccccc4)n3C)sc2c1	5.59% (inactive)
COc1ccc(NC(=O)c2ccc3c(=O)n(-c4ccc(OC)cc4OC)c(=S)[nH]c3c2)c(OC)c1	40% (inactive)
Cc1ccccc1-c1ncc(CN2CCC(CO)(CCCc3ccccc3)CC2)cn1	22.1% (inactive)
CC(=O)c1cccc(CN2CCC(CO)(CCCc3ccccc3)CC2)c1	-3.4% (inactive)
Cc1cc(C)c(NC(=O)c2cn3c4c(c(N5CCN(C)CC5)c(F)cc4c2=O)OCC3C)c(C)c1 (stereo not drawn)	9.2% (inactive)

Compound	inhibition
Cc1c(-n2cc(C(=O)O)c(=O)c3cc(F)c(N4CCCC4)c(F)c32)c(=O)n(-c2ccccc2)n1C	5.31% (inactive)
CCOc1cc(S(=O)(=O)N2CCN(S(=O)(=O)CC)CC2)c(OCC)cc1-n1cnnn1	0.44% (inactive)
O=C(O)/C=C/C(=O)Nc1nccs1	-2.62% (inactive)
O=C1C(C=NCCCN2CCCC2=O)=C(O)c2ccccc21	-5.89% (inactive)
COc1ccc(Cl)cc1NS(=O)(=O)c1cccc(C(=O)NC2CC2)c1	1.57% (inactive)
COc1ccc(-c2oc(NC(=O)c3ccc(C)cc3)c(C#N)c2-c2ccc(OC)cc2)cc1	5.32% (inactive)
COc1ccc(-c2oc(NC(C)=O)c(C#N)c2-c2ccc(OC)cc2)cc1	3.57% (inactive)
Cc1cc(C(=O)O)cc(S(=O)(=O)Nc2c(C)nn(C)c2C)c1C	-1.21% (inactive)
COc1cccc2cc(C(=O)OCc3ccccc3)c(=O)oc12	10.5% (inactive)
CN1OC(COC(=O)c2ccccc2)CC1c1ccccc1 (stereo not drawn)	66.5% (inactive)
CN1OC(COC(=O)c2ccc(Cl)cc2)CC1c1ccccc1 (stereo not drawn)	19.7% (inactive)
CCCn1cc(S(=O)(=O)c2ccc(F)cc2)c(=O)c2cc(OCC)ccc21	4.19% (inactive)
CC(=O)Nc1ccc(S(=O)(=O)Oc2cccc(/C=N/N=C3/NC(=O)C(CC(=O)O)S3)c2)cc1 (stereo not drawn)	-3.02% (inactive)
O=C(Nc1ccc(Cl)cc1C(F)(F)F)C(Sc1cccc[n+]1[O-])c1ccccc1 (stereo not drawn)	16.4% (inactive)
O=C(Nc1cccc(C(F)(F)F)c1)C(Sc1cccc[n+]1[O-])c1ccccc1 (stereo not drawn)	0.11% (inactive)
CS(=O)(=O)N(CC(=O)Nc1ccc(Br)cc1F)C1CCCCC1	-1.79% (inactive)
CC(=O)NCCC(=O)Nc1ccc(C(N)=O)cc1	3.35% (inactive)
O=C(/C=C/c1ccc([N+](=O)[O-])cc1)OCC(=O)N1c2ccccc2Sc2ccccc21	3.32% (inactive)
